Bioassay records (PubChem)
HT1080NT lethal – qHTS for induction of synthetic lethality in tumor cells producing 2HG: qHTS for the HT-1080-NT fibrosarcoma cell line | 1.6% of 360,000 active | Potency, µM (series often up to 46.1 µM), actives largely listed as cytotoxic | HT-1080-NT fibrosarcoma viability, CellTiter-Glo ATP luminescence, 48 h;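 note: NT is the 2HG producing partner of a matched IDH1 knockdown line; nearly all actives have a fitted effect of over 55% in size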
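A 48-hour cytotoxicity screen used HT-1080-NT cells plated 2 hours before compound delivery. ATP-based CellTiter-Glo luminescence measured viability, normalized to DMSO and no-cell controls.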
ATXN2 expr inh – Primary qHTS for Inhibitors of ATXN expression | 0.72% of 360,000 active | Potency, µM (highest dose often 57 µM), usual class: inhibitors | HEK-293 ATXN2-luciferase reporter, luminescence, 24 h; note: nearly all actives have a fitted effect of over 55% in size
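ATXN2-luciferase reporter cells (luciferase flanked by upstream and downstream ATXN2 gene portions) were treated 24 h at 37 °C with compounds at up to 57 uM. SteadyGlo luminescence gave expression; GF-AFC fluorescence gave viability.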
TGFb SMAD3 inh – qHTS for Inhibitors of TGF-b | HepG2 CAGA-GFP TGF-b/SMAD3 reporter, GFP fluorescence, 18 h; TGF-beta stimulated, 500 pg/mL final | Potency, µM (doses to about 46.1 µM), actives largely listed as inhibitors | 1.2% of 410,000 active; note: nearly all actives have a fitted effect of over 65% in size
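Using HEPG2 CAGA-GFP reporter cells at 1000 cells/well, we pinned test compounds, stimulated with recombinant TGF-beta (500 pg/mL final) and measured total well GFP after 18 h.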
HT1080 IDH1KD tx – qHTS for induction of synthetic lethality in tumor cells producing 2HG: qHTS for the HT-1080-IDH1KD cell line. HT-1080 IDH1 knockdown viability, ATP luminescence, 48 h. Potency, µM (top dose mostly 46.1 µM), hits mostly cytotoxic. 2% of 360,000 active. AID 686971, 2013
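In this qHTS, HT-1080 cells depleted of IDH1 are exposed for 48 h at 37 °C to compound titrations. Toxicity is scored from CellTiter-Glo luminescence, with DMSO as full viability and medium alone as none.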
S2 tox – Viability Counterscreen for Primary qHTS for Inhibitors of ATXN expression | S2 cells (HEK-293 line with an ATXN2-luciferase reporter) viability, CellTiter-Fluor protease fluorescence, 24 h | Potency, µM (top dose mostly 56.7 µM), actives largely listed as cytotoxic | 0.49% of 400,000 active | AID 651635, 2014; note: nearly all actives have a fitted effect of over 40% in size
HepG2 tox-1 – qHTS for Inhibitors of TGF-b: Cytotox Counterscreen; HepG2 CAGA-GFP viability, ATP luminescence, 18 h; Potency, µM (series often up to 46.1 µM), hits mostly cytotoxic; 0.76% of 410,000 active; AID 588856, 2011
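HepG2 CAGA-GFP cells (1000/well, DMEM with 1% FBS) received compound, then TGF-beta at 500 pg/mL final, and were incubated 18 hours at 37 degrees C. Viability was read by CellTiter-Glo luminescence. Media-only wells were set as complete cell-killing and DMSO as no toxicity.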
TGFb confirm – qHTS for Inhibitors of TGF-b: Confirmation of Cherry Picks. HepG2 CAGA-GFP TGF-b reporter, GFP fluorescence, 18 h; cells stimulated with TGF-beta, 500 pg/mL. Potency, µM (series often up to 46.1 µM), usual class: inhibitors. shares compounds with TGFb SMAD3 inh. 63% of 1,600 active. AID 720534, 2013; note: nearly all actives have a fitted effect of over 65% in size
HepG2 tox-2 – qHTS for Inhibitors of TGF-b: Cytotox Counterscreen for Cherry Picks | shares compounds with TGFb SMAD3 inh | HepG2 CAGA-GFP viability, ATP luminescence, 18 h; cells stimulated with TGF-beta, 500 pg/mL | Potency, µM (titrated, usually from 46.1 µM), usual class: inhibitors | 27% of 1,600 active; note: nearly all actives have a fitted effect of over 70% in size
CCL64 TGFb inh – qHTS for Inhibitors of TGF-b: CCL64 Cells Orthogonal Assay for Cherry Picks. shares compounds with TGFb SMAD3 inh. 41% of 1,600 active. CCL64 CAGA-GFP reporter, TGF-b stimulated, GFP fluorescence, 18 h. Potency, µM (series often up to 46.1 µM), most hits filed as inhibitors; note: nearly all actives have a fitted effect of over 65% in size
COP TGFb inh – qHTS for Inhibitors of TGF-b: Hit Validation in HepG2 Cells using COP promoter | 3% of 1,600 active | shares compounds with TGFb SMAD3 inh | HepG2 COP-GFP TGF-b reporter, GFP fluorescence, 18 h; cells stimulated by added recombinant TGF-beta | Potency, µM (doses to about 46.1 µM), most hits filed as inhibitors; note: nearly all actives have a fitted effect of over 70% in size
A number is an active result; n = inactive; u = inconclusive; x = no result shown; ! = not confirmed by another sample. An excerpt weighted towards active compounds, which were near 3.8% of everything screened. Calls come from the whole dose curve; as a rule, active = well fitted curve in the direction sought with a large enough effect; inconclusive = small, poorly fitted or top-dose-only effect, or another doubt; inactive = no such curve, though single readings can be large; an effect the other way counts as inactive or inconclusive.

SMILES	HT1080NT lethal	ATXN2 expr inh	TGFb SMAD3 inh	HT1080 IDH1KD tx	S2 tox	HepG2 tox-1	TGFb confirm	HepG2 tox-2	CCL64 TGFb inh	COP TGFb inh
O=c1c2ccccc2c(=O)n(Cc2ccccc2)n1Cc1ccccc1	n	n	11µM	n	n	n	u	n	18µM	u
O=C(CSc1nnc(-c2ccc(F)cc2)c2ccccc12)Nc1ccccc1	n	n	13µM	n	n	n	15µM	n	n	n
COc1cc(CN2CCN(Cc3ccc4cc(F)ccc4n3)CC2CCO)cc(OC)c1 (stereo not given)	n	n	n	n	n	n	x	x	x	x
Cc1ccc2c(C)ccc(O)c2n1	n	n	7.08µM	n	n	n	n	n	n	n
Cc1csc(C(C)N(C)C(=O)c2cnn(-c3nccc(-c4cc(C)sc4C)n3)c2C)n1 (stereo not given)	x	x	x	x	n	x	x	x	x	x
CCC(C)Sc1cccc(-c2nc3cc(C)ccn3c2NCc2ccccc2)c1 (stereo not given)	21µM	u	16µM	26µM	u	n	u	u	16µM	n
S=C(NCc1ccco1)Nc1ccc(Oc2ccc(Cl)cc2)cc1	u	n	16µM	u	n	n	u	u	u	n
COc1cc(C(=O)c2cocc2C(=O)c2ccc3c(c2)OCO3)cc(OC)c1OC	1.3µM	n	u	1.6µM	n	n	n	n	n	n
O=C(Nc1cccc(Cl)c1)Nc1cc(S(=O)(=O)N2CCCCC2)ccc1Cl	u	u	10µM	25.9µM	u	n	4.11µM	u	4.61µM	n
COc1ccc(NC(=O)CSc2nc(-c3cccs3)cc(C(F)(F)F)n2)cc1OC	x	n	u	x	n	n	x	x	x	x
CCOC(=O)N1CCC(NC(=O)c2ccc3c(c2)N=C(CC)c2cc(C)ccc2S3)CC1	u	u	16µM	5.8µM	n	n	12µM	n	u	n
CCOC(=O)Cn1cc(C(=O)C2CC2)c2ccccc21	n	n	n	n	n	n	x	x	x	x
CCCN(CCC)CC(O)Cn1cc(/C=C/C(=O)c2ccc(OC)cc2)c2ccccc21 (stereo not given)	x	x	x	x	x	n	x	x	x	x
CN(C)C(=O)c1ccc(-c2cc3onc(-c4ccccc4)c3c(=O)n2C)cc1	n	n	u	n	n	n	n	n	n	n
CCS(=O)(=O)c1ncc(Cl)c(C(=O)Nc2ccc(S(=O)(=O)N(C)c3ccccc3)cc2)n1	2.6µM	20µM	3.5µM	3.7µM	20µM	4.5µM!	4.6µM	4.1µM	1.6µM	7.3µM
Cc1cc(C)nc(S/C=C/C(=O)c2ccccc2F)n1	3.7µM	n	3.5µM	2.9µM	n	n	1.8µM	21µM	6.5µM	u
CC(C)N1CCc2c(sc(NC(=O)Cc3ccccc3)c2C(N)=O)C1	n	n	n	n	n	n	x	x	x	x
Cc1nc2ccc(S(=O)(=O)NCC(=O)Nc3cccc(F)c3)cc2s1	n	x	u	n	n	n	n	n	n	n
Cc1ccc(NC(=S)NCCc2c[nH]c3ccccc23)c(C)c1	n	x	10µM	n	x	n	n	n	u	n
Cc1ccc(S(=O)(=O)N2CCOCC2)cc1C(=O)Nc1nc(-c2ccccn2)cs1	n	u	u	n	u	n	9.2µM	u	u	n
CCOC(=O)CN1C(C(=O)c2ccccc2)=C(OC(=O)c2ccccc2)c2ccccc2S1(=O)=O	x	n	u	x	u	n	x	x	x	x
COc1ccc2c(c1)-c1nc(-n3ncc(C(=O)NC(C)(C)CO)c3C3CC3)ncc1CC2	x	x	x	x	n	x	x	x	x	x
O=C(COc1ccc(-c2nnc(N3CCCCC3)c3ccccc23)cc1)N1CCCCC1	n	n	18µM	u	n	n	23µM	n	n	n
CCc1ccccc1NC(=O)Nc1cc(C(=O)NCc2cccc(F)c2)ccc1N1CCCC1	x	n	n	x	u	n	x	x	x	x
COc1ccc(C(=O)C(CN2CCOCC2)c2ccccc2)cc1F (stereo not given)	u	u	4µM	12µM	u	n	u	15µM	7.3µM	n
SMILES	HT1080NT lethal	ATXN2 expr inh	TGFb SMAD3 inh	HT1080 IDH1KD tx	S2 tox	HepG2 tox-1	TGFb confirm	HepG2 tox-2	CCL64 TGFb inh	COP TGFb inh
CNc1c2cccc(C)c2nc2c(C(=O)NCCN(C)C)cccc12	u	u	1.1µM	7.3µM	x	n	0.58µM	0.52µM	1.3µM	n
CCSc1ncc(Cl)c(C(=O)Nc2ccc(S(=O)(=O)N(C)c3ccccc3)cc2)n1	x	n	n	x	n	n	x	x	x	x
Cc1ccc2sc(N(CCCN(C)C)C(=O)CCS(=O)(=O)c3ccccc3)nc2c1C	u	u	5.6µM	u	x	6.3µM	u	u	3.3µM	u
Cc1ccc(NC(=O)c2cc(C(=O)c3cc(Cl)ccc3O)cn(-c3ccc(C)cc3)c2=O)cc1	n	n	7.9µM	n	n	n	u	u	u	n
Cc1ccc2c(c1)CN(CCNC(=O)c1n[nH]c3c1CCCC3)CC(C)O2 (stereo not given)	x	x	x	x	n	x	x	x	x	x
COc1ccc(-c2csc(Nc3ccc(Oc4ccccc4)cc3)n2)cc1	u	u	11µM	13µM	u	n	7.3µM	n	n	n
CCOc1ccc(NC(=O)CSc2cn(CCNC(=O)c3ccccc3F)c3ccccc23)cc1	x	n	u	x	n	n	x	x	x	x
O=S(=O)(Nc1cc(Sc2ncn[nH]2)c(O)c2ccccc12)c1ccccc1	2.3µM	u	2.5µM	4.6µM	u	3.5µM	7.3µM	u	5.8µM	u
COc1cc(CN2CCCC(n3cc(C(=O)N4CCCCC4)nn3)C2)cc(OC)c1OC (stereo not given)	x	x	x	x	n	x	x	x	x	x
NS(=O)(=O)c1ccc(N2N=C(c3ccccc3)CC2c2ccccc2)cc1 (stereo not given)	u	n	u	u	n	n	x	x	x	x
CC(=O)Nc1ccc2c(c1)-c1ccc(F)cc1C2	n	n	10µM	n	n	n	u	u	n	n
